# Measurements taken from PMC7862700, “An all-to-all approach to the identification of sequence-specific readers for epigenetic DNA modifications on cytosine”.
# Experiments:
# Assay in all cases: DAPPL (digital affinity profiling via proximity ligation, sequencing); 10 mM Tris-HCl pH 7.5, 50 mM NaCl, 1 mM DTT, 4% glycerol, room temperature, 30 min; GST-TFs on glutathione beads, 16-mer random dsDNA library, 0.1% formaldehyde crosslink after washing; high values mean tight binding
# FLI1 = biological target: T1, FLI1 (Homo sapiens, UniProt Q01543 1-452); settings: protein: recombinant; tags: N-terminal GST; dsDNA, one strand shown
# T1 sequence: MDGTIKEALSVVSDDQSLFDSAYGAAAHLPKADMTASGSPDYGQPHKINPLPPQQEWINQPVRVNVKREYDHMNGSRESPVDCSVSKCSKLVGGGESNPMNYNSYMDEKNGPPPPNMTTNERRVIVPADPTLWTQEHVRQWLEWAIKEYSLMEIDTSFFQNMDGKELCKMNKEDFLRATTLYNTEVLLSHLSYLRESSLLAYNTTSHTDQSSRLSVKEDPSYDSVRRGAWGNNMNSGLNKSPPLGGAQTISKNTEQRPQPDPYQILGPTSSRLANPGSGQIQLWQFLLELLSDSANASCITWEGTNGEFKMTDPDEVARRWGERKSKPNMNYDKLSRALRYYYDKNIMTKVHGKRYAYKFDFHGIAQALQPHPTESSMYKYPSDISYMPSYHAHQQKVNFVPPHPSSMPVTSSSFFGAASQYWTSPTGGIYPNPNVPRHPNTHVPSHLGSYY
# Summary of the method: (§1)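 After expression in yeast as GST fusions, human transcription factors were bound to glutathione beads, DNA-barcoded and mixed with a tag-only sample. The pools were incubated with 200 nmole of a 16-mer random double-stranded DNA library in Tris/NaCl/DTT/glycerol buffer (30 min, room temperature), washed and crosslinked with 0.1% formaldehyde. Proximity ligation with BsaI/T4 ligase ran for 1 h at 37 °C, before PCR amplification and sequencing on an Illumina NextSeq500. Binding signal is a hexamer's read frequency for a factor divided by its frequency for the tag-only sample.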
# ELK1 = biological target: T2, ELK1 (Homo sapiens, UniProt P19419 1-428); settings: protein: recombinant; tags: N-terminal GST; dsDNA, one strand shown
# T2 sequence: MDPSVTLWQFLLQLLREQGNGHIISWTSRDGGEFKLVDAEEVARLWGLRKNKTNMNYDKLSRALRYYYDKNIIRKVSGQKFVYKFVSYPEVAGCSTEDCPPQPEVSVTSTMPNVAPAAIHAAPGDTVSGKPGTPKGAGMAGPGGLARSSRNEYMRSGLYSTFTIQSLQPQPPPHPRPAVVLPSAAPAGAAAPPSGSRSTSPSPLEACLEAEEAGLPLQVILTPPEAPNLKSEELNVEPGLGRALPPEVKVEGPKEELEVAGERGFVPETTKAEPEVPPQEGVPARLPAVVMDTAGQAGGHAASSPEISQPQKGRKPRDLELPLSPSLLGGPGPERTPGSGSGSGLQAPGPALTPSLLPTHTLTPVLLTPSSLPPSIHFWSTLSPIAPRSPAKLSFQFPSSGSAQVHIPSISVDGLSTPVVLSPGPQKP
# Summary of the method: as §1
# GABPA = biological target: T3, GABPA (Homo sapiens, UniProt Q06546 1-454); settings: protein: recombinant; tags: N-terminal GST; dsDNA, one strand shown
# T3 sequence: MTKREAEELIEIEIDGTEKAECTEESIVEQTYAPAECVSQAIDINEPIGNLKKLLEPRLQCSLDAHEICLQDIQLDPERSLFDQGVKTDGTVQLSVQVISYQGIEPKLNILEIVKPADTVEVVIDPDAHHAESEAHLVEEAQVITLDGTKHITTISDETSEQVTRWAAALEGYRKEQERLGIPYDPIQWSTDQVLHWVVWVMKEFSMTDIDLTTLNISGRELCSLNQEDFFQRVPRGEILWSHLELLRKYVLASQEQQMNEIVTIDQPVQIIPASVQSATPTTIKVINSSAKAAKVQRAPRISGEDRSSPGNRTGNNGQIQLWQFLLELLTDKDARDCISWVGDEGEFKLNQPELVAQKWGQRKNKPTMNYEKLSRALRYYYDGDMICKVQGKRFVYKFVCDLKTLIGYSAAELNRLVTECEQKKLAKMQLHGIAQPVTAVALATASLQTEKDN
# Summary of the method: as §1
# ERG = biological target: T4, ERG (Homo sapiens, UniProt P11308 1-479); settings: protein: recombinant; tags: N-terminal GST; dsDNA, one strand shown
# T4 sequence: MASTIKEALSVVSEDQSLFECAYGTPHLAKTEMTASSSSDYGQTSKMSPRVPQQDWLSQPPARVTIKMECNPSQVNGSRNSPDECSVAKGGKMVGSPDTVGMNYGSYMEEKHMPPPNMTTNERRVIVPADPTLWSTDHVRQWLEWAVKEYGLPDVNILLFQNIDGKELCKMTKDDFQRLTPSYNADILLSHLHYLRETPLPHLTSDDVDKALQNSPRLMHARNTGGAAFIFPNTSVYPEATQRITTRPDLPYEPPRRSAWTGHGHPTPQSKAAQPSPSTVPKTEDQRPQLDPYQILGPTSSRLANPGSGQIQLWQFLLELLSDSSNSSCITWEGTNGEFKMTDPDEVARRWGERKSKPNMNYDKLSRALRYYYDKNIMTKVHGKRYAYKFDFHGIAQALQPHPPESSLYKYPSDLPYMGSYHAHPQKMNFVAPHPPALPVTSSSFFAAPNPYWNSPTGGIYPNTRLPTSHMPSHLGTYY
# Summary of the method: as §1
# ELF1 = ELF1 (Homo sapiens, UniProt P32519 1-619); settings: protein: recombinant; tags: N-terminal GST; dsDNA, one strand shown
# ELF1, sequence (P32519 whole entry): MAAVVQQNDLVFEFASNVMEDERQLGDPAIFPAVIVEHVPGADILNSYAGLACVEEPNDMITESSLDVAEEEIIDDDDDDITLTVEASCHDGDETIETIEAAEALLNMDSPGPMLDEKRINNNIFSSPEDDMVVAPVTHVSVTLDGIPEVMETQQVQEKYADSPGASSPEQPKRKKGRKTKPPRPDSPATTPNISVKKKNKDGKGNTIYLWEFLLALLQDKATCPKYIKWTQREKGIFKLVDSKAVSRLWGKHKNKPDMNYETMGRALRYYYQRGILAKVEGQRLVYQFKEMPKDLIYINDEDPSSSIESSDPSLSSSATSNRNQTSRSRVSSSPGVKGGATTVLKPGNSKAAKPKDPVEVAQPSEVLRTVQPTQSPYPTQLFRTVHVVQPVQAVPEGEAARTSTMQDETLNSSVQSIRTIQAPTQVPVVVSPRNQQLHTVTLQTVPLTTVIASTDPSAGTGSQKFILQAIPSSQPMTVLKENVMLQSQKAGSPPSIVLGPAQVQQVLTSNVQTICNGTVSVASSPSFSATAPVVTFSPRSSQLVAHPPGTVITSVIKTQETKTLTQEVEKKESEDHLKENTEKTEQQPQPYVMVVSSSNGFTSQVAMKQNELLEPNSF
# Summary of the method: as §1
# EHF = biological target: T5, EHF (Homo sapiens, UniProt Q9NZC4 1-300); settings: protein: recombinant; tags: N-terminal GST; dsDNA, one strand shown
# T5 sequence: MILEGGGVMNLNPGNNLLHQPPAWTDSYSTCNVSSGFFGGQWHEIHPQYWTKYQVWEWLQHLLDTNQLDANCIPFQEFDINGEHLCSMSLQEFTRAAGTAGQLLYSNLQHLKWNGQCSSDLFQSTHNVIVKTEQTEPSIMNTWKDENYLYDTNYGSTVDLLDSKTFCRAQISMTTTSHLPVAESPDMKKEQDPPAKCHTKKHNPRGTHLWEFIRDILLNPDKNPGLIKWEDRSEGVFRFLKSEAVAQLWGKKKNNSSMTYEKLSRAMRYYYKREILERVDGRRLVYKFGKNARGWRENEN
# Summary of the method: as §1
# SPI1 = SPI1 (Homo sapiens, UniProt P17947 1-270); settings: protein: recombinant; tags: N-terminal GST; dsDNA, one strand shown
# Summary of the method: as §1
# SPIB = SPIB (Homo sapiens, UniProt Q01892 1-262); settings: protein: recombinant; tags: N-terminal GST; dsDNA, one strand shown
# SPIB, sequence (Q01892 whole entry): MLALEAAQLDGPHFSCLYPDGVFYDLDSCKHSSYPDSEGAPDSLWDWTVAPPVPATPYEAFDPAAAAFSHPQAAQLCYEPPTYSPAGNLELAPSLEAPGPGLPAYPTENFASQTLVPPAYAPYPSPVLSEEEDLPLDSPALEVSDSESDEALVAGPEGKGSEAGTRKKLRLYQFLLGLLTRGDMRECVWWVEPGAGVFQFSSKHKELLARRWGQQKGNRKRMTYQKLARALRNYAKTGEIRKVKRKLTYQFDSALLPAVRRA
# Summary of the method: as §1
# ELK3 = biological target: T6, ELK3 (Homo sapiens, UniProt P41970 1-407); settings: protein: recombinant; tags: N-terminal GST; dsDNA, one strand shown
# T6 sequence: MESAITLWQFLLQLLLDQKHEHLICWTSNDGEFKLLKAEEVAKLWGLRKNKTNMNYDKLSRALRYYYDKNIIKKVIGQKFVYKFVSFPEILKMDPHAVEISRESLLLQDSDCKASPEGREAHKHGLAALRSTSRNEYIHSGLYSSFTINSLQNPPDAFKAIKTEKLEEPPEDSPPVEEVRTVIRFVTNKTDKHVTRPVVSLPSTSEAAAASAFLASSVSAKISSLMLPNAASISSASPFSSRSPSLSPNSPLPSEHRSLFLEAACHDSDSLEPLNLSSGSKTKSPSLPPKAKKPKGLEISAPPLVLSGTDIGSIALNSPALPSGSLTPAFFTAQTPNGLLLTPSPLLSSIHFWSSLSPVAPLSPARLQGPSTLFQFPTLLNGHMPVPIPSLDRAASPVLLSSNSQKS
# Summary of the method: as §1
# FEV = biological target: T7, FEV (Homo sapiens, UniProt Q99581 1-238); settings: protein: recombinant; tags: N-terminal GST; dsDNA, one strand shown
# T7 sequence: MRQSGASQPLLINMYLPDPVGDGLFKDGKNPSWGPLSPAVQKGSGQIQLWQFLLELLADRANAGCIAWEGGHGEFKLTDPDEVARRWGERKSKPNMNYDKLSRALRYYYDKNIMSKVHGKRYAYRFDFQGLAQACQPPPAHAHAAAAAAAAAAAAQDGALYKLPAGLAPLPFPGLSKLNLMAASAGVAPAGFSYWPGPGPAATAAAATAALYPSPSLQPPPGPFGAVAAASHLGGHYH
# Summary of the method: as §1
# ETV5 = ETV5 (Homo sapiens, UniProt P41161 1-510); settings: protein: recombinant; tags: N-terminal GST; dsDNA, one strand shown
# ETV5, sequence (P41161 whole entry): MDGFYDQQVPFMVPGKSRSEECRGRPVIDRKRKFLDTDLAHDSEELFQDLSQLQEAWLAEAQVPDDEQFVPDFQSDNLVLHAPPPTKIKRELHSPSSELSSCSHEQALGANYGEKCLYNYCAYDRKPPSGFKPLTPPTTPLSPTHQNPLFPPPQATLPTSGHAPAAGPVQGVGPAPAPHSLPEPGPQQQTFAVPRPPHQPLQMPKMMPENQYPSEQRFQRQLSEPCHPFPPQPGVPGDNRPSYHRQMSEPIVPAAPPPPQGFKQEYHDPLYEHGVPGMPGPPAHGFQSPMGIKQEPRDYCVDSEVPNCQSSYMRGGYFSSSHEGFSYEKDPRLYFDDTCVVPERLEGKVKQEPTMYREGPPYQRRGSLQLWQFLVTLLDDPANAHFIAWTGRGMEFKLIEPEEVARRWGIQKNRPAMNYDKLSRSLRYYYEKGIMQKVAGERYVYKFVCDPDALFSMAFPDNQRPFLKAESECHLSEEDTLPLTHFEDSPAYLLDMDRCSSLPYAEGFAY
# Summary of the method: as §1
# HSF1 = HSF1 (Homo sapiens, UniProt Q00613 1-529); settings: protein: recombinant; tags: N-terminal GST; chain copies: 3; dsDNA, one strand shown
# HSF1, sequence (Q00613 whole entry): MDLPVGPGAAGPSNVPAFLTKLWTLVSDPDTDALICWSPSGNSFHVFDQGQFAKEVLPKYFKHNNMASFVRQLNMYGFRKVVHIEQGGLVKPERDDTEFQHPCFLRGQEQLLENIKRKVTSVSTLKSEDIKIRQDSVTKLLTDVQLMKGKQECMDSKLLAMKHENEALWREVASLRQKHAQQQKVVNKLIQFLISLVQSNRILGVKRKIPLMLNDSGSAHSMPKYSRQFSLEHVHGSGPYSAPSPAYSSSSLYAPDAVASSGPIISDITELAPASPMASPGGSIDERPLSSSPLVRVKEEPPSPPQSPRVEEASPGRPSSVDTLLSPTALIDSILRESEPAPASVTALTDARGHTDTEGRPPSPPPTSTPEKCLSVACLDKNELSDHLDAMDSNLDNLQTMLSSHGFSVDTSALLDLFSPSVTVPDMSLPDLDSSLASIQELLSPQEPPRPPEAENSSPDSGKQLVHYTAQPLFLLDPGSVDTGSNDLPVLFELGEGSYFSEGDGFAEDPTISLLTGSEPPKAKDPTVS
# Summary of the method: as §1
# SPIC = biological target: T8, SPIC (Homo sapiens, UniProt Q8N5J4 1-248); settings: protein: recombinant; tags: N-terminal GST; dsDNA, one strand shown
# T8 sequence: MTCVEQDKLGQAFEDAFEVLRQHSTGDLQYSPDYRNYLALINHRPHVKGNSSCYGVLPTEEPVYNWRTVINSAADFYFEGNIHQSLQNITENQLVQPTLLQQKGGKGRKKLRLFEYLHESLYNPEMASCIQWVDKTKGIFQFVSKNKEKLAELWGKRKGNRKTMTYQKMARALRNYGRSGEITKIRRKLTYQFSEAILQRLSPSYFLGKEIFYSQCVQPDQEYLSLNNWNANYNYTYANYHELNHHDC
# Summary of the method: as §1
# ELF4 = ELF4 (Homo sapiens, UniProt Q99607 1-663); settings: protein: recombinant; tags: N-terminal GST; dsDNA, one strand shown
# ELF4, sequence (Q99607 whole entry): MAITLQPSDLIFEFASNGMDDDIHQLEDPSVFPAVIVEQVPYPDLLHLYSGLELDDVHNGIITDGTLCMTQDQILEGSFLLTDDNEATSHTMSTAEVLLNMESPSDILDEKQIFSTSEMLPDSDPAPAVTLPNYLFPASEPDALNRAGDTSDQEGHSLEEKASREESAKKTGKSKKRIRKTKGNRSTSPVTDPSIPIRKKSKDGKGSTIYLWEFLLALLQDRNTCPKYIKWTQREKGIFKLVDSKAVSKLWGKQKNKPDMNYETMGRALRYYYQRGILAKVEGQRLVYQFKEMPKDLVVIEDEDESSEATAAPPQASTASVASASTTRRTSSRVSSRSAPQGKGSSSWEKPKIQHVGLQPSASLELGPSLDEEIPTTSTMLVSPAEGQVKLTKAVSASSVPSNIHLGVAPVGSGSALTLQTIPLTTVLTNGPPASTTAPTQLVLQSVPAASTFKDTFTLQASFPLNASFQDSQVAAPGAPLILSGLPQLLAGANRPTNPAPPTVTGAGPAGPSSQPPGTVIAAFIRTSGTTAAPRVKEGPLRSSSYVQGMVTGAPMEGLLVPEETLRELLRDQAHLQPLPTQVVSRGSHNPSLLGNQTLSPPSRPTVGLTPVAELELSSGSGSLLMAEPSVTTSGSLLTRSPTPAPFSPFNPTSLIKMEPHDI
# Summary of the method: as §1
# ELK4 = biological target: T9, ELK4 (Homo sapiens, UniProt P28324-2 1-405); settings: protein: recombinant; tags: N-terminal GST; dsDNA, one strand shown
# T9 sequence: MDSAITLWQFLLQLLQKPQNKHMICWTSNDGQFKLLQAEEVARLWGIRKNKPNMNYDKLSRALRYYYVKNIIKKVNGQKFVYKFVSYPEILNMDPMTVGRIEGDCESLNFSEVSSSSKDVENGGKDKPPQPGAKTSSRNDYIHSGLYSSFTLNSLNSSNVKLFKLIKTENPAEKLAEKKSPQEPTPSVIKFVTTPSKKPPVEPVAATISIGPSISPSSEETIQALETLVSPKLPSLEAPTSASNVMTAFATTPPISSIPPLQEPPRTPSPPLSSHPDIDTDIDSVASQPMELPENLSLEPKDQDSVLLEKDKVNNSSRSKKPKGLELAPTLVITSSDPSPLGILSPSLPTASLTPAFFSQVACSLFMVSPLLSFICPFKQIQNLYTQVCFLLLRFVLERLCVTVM
# Summary of the method: as §1
# ETV2 = biological target: T10, ETV2 (Homo sapiens, UniProt O00321 1-342); settings: protein: recombinant; tags: N-terminal GST; dsDNA, one strand shown
# T10 sequence: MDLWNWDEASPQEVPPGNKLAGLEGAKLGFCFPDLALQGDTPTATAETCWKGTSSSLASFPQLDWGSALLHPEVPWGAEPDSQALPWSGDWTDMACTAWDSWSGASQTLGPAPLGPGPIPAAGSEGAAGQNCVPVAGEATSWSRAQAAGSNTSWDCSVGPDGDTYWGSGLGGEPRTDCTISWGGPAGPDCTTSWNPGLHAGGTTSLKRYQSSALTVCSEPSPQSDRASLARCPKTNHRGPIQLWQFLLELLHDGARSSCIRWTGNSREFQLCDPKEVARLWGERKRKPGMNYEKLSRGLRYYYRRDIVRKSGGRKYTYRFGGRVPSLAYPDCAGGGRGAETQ
# Summary of the method: as §1
# ELF3 = biological target: T11, ELF3 (Homo sapiens, UniProt P78545 1-371); settings: protein: recombinant; tags: N-terminal GST; dsDNA, one strand shown
# T11 sequence: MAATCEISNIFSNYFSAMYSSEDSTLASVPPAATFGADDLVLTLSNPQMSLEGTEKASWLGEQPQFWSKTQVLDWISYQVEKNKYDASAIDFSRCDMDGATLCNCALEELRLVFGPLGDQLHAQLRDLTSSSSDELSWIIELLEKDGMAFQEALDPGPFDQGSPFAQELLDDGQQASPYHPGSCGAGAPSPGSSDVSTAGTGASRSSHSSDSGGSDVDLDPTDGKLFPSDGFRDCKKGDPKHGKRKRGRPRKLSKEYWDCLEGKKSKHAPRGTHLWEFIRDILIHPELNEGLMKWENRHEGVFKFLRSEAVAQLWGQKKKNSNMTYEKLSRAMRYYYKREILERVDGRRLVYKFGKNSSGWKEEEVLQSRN
# Summary of the method: as §1
# CRX = CRX (Homo sapiens, UniProt O43186 1-299); settings: protein: recombinant; tags: N-terminal GST; dsDNA, one strand shown
# CRX, sequence (O43186 whole entry): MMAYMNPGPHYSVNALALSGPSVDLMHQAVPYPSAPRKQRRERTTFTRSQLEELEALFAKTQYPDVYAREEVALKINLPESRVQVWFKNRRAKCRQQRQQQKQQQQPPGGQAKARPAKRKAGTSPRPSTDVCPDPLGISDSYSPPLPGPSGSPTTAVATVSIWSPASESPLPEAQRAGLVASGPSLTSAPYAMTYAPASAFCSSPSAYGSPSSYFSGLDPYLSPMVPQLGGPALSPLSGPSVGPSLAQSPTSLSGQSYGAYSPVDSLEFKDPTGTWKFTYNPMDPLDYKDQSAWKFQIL
# Summary of the method: as §1
# ETV1 = ETV1 (Homo sapiens, UniProt P50549 1-477); settings: protein: recombinant; tags: N-terminal GST; dsDNA, one strand shown
# ETV1, sequence (P50549 whole entry): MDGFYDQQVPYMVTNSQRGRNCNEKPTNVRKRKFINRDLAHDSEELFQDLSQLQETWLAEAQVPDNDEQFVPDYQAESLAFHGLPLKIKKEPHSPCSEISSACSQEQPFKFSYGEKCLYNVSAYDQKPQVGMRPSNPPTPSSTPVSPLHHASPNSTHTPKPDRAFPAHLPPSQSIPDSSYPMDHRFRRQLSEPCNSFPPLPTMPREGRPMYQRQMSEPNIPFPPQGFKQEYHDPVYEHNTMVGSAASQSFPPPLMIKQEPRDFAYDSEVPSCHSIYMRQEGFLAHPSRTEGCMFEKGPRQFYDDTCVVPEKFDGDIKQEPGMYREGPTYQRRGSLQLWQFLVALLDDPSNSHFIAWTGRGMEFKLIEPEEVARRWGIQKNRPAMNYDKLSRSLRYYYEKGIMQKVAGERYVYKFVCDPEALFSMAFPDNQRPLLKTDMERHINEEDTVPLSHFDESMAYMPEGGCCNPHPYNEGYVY
# Summary of the method: as §1
sequence,measurement,setting,value
TATTTC,binding signal,FLI1,"2.04 fold enrichment (6-mer frequency, TF over GST control)"
same,binding signal,ELK1,"2.09 fold enrichment (6-mer frequency, TF over GST control)"
same,binding signal,GABPA,"2.06 fold enrichment (6-mer frequency, TF over GST control)"
same,binding signal,ERG,"2.32 fold enrichment (6-mer frequency, TF over GST control)"
same,binding signal,ELF1,"2.06 fold enrichment (6-mer frequency, TF over GST control)"
same,binding signal,EHF,"2.21 fold enrichment (6-mer frequency, TF over GST control)"
same,binding signal,SPI1,"2.02 fold enrichment (6-mer frequency, TF over GST control)"
same,binding signal,SPIB,"2.19 fold enrichment (6-mer frequency, TF over GST control)"
same,binding signal,ELK3,"2.21 fold enrichment (6-mer frequency, TF over GST control)"
same,binding signal,FEV,"2.32 fold enrichment (6-mer frequency, TF over GST control)"
same,binding signal,ETV5,"2.13 fold enrichment (6-mer frequency, TF over GST control)"
same,binding signal,HSF1,"1.69 fold enrichment (6-mer frequency, TF over GST control)"
same,binding signal,SPIC,"2.38 fold enrichment (6-mer frequency, TF over GST control)"
same,binding signal,ELF4,"2.01 fold enrichment (6-mer frequency, TF over GST control)"
same,binding signal,ELK4,"2.24 fold enrichment (6-mer frequency, TF over GST control)"
same,binding signal,ETV2,"2.11 fold enrichment (6-mer frequency, TF over GST control)"
same,binding signal,ELF3,"2.09 fold enrichment (6-mer frequency, TF over GST control)"
same,binding signal,CRX,"1.64 fold enrichment (6-mer frequency, TF over GST control)"
same,binding signal,ETV1,"2.14 fold enrichment (6-mer frequency, TF over GST control)"
